Measurements taken from the supplement of paper PMC10849652.
Targets with a hit are over-represented here; the source holds about 7,900 in all. About 0.6% of all pairs of compound and target were hits.

compound: c1cn2cc(-c3ccc4cn[nH]c4c3)nc(Nc3ccc(N4CCOCC4)cc3)c2n1 [entospletinib]; assay: log2 fold change, soluble protein after heating vs DMSO (PISA); higher = thermal stabilisation; K562 cells, 10 uM, 30 min; active = over 0.2 and 3.5 SD of the protein, either way, in both replicates (recomputed)
Summary of the method: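 For each measurement, 10 μM compound was applied for 30 min to K562 cells at 2×10^6 cells/mL. Aliquots were heated for 3 min across 48°C-58°C, pooled, and extracted in PBS with 0.5% NP-40 at 4°C; the supernatant after 21,000xg for 90 min was soluble protein. This was quantified by TMTpro 16plex LC-MS/MS with channel sums equalised, and thermal stability was reported relative to control samples from duplicates, on a log2 fold-change scale.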

Chain of UniProt Q8N2K1 (Q8N2K1 whole entry, looked up): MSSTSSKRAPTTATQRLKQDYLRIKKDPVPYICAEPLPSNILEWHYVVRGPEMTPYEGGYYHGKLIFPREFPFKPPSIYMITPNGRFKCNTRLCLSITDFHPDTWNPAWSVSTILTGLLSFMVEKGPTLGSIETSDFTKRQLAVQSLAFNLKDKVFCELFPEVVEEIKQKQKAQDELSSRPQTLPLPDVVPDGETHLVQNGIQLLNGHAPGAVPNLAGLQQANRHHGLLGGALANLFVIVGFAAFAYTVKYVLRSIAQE
Chain of UniProt Q9UBK9 (Q9UBK9 whole entry, looked up): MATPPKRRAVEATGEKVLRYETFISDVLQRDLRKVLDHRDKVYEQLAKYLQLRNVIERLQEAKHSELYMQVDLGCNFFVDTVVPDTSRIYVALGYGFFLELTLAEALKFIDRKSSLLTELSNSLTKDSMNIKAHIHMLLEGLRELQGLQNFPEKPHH
Chain of UniProt Q969T4 (Q969T4 whole entry, looked up): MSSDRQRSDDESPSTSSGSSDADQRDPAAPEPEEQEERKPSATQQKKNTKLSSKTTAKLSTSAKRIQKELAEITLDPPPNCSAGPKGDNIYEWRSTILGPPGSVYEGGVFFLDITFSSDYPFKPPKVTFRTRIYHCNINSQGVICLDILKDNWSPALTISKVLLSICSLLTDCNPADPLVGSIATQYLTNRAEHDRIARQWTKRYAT
Chain of UniProt Q86UV5 (Q86UV5 whole entry, looked up): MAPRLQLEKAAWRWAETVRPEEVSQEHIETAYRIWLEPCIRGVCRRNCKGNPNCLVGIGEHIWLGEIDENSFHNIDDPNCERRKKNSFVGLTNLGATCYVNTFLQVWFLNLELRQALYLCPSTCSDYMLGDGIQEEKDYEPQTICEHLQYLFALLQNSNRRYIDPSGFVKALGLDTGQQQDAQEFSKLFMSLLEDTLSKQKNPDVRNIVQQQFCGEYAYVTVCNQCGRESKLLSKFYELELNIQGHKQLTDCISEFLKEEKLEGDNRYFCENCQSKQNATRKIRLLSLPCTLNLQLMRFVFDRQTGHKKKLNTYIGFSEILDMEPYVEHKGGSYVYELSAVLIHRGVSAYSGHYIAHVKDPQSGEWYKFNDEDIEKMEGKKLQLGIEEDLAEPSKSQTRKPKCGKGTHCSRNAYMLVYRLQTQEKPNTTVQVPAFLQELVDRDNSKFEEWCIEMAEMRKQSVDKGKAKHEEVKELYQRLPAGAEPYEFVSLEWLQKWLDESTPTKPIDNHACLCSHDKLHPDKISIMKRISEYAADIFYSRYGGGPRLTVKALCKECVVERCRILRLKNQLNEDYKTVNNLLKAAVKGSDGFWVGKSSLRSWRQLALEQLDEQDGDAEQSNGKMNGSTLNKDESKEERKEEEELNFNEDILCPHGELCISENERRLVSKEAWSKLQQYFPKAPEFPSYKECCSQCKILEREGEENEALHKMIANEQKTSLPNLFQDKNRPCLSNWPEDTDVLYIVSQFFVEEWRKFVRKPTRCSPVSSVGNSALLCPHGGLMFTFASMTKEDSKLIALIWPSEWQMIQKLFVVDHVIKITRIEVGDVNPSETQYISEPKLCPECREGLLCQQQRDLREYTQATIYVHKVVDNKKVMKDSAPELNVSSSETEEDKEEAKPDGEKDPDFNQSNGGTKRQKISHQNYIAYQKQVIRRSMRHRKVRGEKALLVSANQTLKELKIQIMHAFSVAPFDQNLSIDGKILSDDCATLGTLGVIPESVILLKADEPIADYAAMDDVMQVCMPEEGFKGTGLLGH
Chain of UniProt Q15629 (Q15629 whole entry, looked up): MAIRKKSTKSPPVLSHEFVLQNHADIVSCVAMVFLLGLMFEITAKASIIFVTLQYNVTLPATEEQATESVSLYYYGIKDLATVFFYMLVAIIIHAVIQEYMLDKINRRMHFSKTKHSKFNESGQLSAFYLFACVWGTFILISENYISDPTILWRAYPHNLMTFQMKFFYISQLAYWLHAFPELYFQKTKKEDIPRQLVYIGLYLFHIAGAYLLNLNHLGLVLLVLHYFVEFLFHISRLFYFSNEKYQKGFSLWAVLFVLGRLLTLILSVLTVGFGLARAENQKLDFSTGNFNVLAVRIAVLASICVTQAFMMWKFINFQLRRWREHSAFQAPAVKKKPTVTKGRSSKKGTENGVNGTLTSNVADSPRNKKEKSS
Chain of UniProt O00124 (O00124 whole entry, looked up): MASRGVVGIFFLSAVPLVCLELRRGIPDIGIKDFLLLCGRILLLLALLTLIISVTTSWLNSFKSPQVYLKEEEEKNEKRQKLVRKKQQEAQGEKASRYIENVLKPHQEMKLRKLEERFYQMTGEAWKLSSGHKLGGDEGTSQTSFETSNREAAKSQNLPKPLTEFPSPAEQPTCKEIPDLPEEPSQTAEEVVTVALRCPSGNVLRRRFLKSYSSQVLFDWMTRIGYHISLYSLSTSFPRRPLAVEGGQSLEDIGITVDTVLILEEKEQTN
Chain of UniProt O43592 (O43592 whole entry, looked up): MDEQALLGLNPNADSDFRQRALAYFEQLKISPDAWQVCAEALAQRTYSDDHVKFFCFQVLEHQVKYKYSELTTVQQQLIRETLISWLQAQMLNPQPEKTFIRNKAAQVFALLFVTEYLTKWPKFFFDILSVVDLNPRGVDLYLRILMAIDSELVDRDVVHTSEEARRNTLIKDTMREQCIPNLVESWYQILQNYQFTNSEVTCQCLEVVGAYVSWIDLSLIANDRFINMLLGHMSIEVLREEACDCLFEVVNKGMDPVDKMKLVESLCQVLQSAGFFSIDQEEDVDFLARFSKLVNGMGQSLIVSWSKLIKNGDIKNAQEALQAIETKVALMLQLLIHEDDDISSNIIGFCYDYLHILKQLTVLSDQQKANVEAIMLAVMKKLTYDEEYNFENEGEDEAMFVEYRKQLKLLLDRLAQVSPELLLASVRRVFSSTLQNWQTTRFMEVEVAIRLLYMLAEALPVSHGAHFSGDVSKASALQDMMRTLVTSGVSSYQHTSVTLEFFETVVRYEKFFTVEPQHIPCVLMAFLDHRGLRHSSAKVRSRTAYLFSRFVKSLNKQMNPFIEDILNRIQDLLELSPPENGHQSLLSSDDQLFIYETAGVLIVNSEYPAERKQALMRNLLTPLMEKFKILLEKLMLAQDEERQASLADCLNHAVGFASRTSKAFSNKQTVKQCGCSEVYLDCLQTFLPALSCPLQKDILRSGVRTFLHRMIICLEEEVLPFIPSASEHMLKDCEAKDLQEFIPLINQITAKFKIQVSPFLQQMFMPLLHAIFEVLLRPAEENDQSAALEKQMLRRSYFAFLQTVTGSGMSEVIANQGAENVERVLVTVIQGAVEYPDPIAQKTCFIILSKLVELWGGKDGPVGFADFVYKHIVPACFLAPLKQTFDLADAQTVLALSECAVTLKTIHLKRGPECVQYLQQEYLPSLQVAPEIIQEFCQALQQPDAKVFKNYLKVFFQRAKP
Chain of UniProt Q9Y2I8 (Q9Y2I8 whole entry, looked up): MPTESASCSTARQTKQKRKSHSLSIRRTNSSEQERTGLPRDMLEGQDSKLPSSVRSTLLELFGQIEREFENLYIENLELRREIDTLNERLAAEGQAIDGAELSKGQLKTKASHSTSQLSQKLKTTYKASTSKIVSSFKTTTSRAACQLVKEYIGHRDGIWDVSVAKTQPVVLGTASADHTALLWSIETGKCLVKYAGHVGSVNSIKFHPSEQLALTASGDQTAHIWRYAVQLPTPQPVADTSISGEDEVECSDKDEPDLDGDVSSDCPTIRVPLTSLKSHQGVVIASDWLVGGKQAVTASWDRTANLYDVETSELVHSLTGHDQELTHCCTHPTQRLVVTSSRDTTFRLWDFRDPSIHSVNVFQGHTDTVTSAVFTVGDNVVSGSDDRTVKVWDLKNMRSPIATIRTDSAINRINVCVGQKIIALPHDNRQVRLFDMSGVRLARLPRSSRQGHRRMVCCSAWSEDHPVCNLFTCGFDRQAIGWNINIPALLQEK
Chain of UniProt Q7L0Y3 (Q7L0Y3 whole entry, looked up): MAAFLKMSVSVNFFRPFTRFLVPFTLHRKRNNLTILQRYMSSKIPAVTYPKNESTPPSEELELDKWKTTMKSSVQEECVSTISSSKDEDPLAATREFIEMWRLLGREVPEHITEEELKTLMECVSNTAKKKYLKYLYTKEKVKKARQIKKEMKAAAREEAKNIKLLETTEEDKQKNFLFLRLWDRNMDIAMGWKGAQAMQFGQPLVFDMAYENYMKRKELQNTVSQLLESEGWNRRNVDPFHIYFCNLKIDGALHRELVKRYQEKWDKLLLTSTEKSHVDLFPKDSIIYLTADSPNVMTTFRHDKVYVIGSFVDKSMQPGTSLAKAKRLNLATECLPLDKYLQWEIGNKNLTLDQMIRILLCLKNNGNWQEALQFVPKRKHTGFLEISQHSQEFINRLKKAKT
Chain of UniProt Q9Y3C0 (Q9Y3C0 whole entry, looked up): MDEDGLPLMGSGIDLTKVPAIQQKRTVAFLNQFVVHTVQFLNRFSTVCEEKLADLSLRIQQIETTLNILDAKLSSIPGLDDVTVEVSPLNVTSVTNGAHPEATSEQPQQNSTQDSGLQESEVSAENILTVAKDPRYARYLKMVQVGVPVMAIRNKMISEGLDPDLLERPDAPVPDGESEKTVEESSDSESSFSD
Chain of UniProt P61960 (P61960 whole entry, looked up): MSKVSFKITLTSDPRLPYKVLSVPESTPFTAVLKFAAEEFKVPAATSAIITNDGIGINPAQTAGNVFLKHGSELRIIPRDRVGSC
Chain of UniProt Q16763 (Q16763 whole entry, looked up): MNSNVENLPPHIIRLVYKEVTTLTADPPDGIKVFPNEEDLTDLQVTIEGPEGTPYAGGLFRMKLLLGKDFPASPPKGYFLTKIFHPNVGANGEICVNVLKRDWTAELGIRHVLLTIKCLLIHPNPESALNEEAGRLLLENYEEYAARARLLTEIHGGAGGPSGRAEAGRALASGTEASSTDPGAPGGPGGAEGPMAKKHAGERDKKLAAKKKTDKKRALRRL
Chain of UniProt Q9BTX3 (Q9BTX3 whole entry, looked up): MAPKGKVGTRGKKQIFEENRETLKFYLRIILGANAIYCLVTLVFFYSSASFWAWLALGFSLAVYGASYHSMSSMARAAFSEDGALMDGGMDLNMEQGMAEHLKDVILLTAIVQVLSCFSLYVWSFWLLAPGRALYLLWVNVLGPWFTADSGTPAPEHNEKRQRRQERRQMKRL

log2 fold change, inactive:
WASHC5 (UniProt Q12768) -0.041, TXNRD1 (UniProt Q16881) 0.054, TRMT10C (UniProt Q7L0Y3) -0.043, UBE2S (UniProt Q16763) -0.029, WARS1 (UniProt G3V5U1) 0.342, TMEM208 (UniProt Q9BTX3) -0.062, USP24 (UniProt Q9UPU5) 0.016, WASHC3 (UniProt Q9Y3C0) 0.007, UBE2J1 (UniProt Q9Y385) 0, UHRF1BP1 (UniProt Q6BDS2) 0.015, UBXN8 (UniProt O00124) -0.231, UBE2E3 (UniProt Q969T4) -0.002, UXT isoform 2 (UniProt Q9UBK9) -0.012, TMTC3 (UniProt Q6ZXV5) 0.007, UBLCP1 (UniProt Q8WVY7) -0.013, UBR2 (UniProt Q8IWV8) 0.029, WDR37 isoform 2 (UniProt Q9Y2I8) -0.004, TNPO2 (UniProt O14787) -0.063, UBA52 (UniProt P62987) 0.159, TRMT61A (UniProt Q96FX7) 0.123, VPS39 (UniProt Q96JC1) -0.007, TMEM164 (UniProt Q5U3C3) 0.007, USP48 (UniProt Q86UV5) -0.055, VPS51 (UniProt Q9UID3) 0.007, VPS16 (UniProt Q9H269) -0.06, VPS35L (UniProt Q7Z3J2) 0.011, XPOT (UniProt O43592) 0.032, TOM1L1 (UniProt O75674) 0.038, XPNPEP3 (UniProt Q9NQH7) -0.025, TMEM161A (UniProt Q9NX61) -0.026, UFM1 isoform 2 (UniProt P61960) 0.079, TRAM1 (UniProt Q15629) 0.145, WDR46 (UniProt O15213) 0.01, TMEM263 (UniProt Q8WUH6) -0.032, VDAC1 (UniProt C9JI87) -0.088, VPS72 isoform 2 (UniProt Q15906) 0.112, UBA1 (UniProt P22314) -0.025, TMEM9B (UniProt Q9NQ34) -0.049, TUBAL3 (UniProt A6NHL2) -0.351, UBE2J2 isoform 3 (UniProt Q8N2K1) -0.028
